# Source: the supplement of paper PMC12494721
# Structures can show the parent of a compound that is named as a salt.
# Assays:
# Details in all cases: incubation time: 27 h, anaerobic, 37 °C;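 for the amine columns active = adjusted P below 0.05 in both replicates with a change the same way and a mean fold change under 0.8 or over 1.25; inactive = the rest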
# [1] = system: Clostridium sporogenes DSM 1664; assay: growth (OD595) fold change vs plate DMSO controls (fold change (ratio)); higher = more growth
# Procedure, shortened: (§1)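 Each value is the mean of 2 biological replicates, and fold changes above 1.5 were set to NA. The underlying readings were taken at 595 nm from shaken anaerobic mGAM cultures in 96-well plates after 27 h at 37 °C. They were blank-subtracted, corrected for compound background using 20 µM compound solutions in water, and converted to OD with a calibration factor of 5. Growth is the fold change relative to the median of the plate DMSO controls.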
# Escherichia coli IAI1 [2] = assay: as above
# Procedure, shortened: as §1
# [3] = system: Klebsiella aerogenes DSM 30053; assay: as above
# Procedure, shortened: as §1
# [4] = system: Ruminococcus gnavus DSM 108212; assay: as above
# Procedure, shortened: as §1
# [5] = system: Klebsiella aerogenes DSM 30053; assay: fold change of Histamine concentration vs plate DMSO controls (fold change (ratio)); higher = more amine produced, active = hit call of the paper (significant change in both replicates, either direction)
# Procedure, shortened: (§2)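 Anaerobic mGAM cultures of four gut bacterial strains were grown at 37 °C for 27 h in 80 µL wells, starting at OD 0.1 before 1:1 dilution. Compounds were at 20 µM final (sweeteners 50 µM). Whole cultures were extracted with cold acetonitrile/methanol containing 0.1% formic acid and centrifuged. Amines were quantified by LC–triple-quadrupole MS (dynamic MRM) against external calibration curves and drift-corrected within batch. Each value is the fold change versus plate DMSO controls, averaged over 2 biological replicates.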
# [6] = system: Clostridium sporogenes DSM 1664; assay: fold change of Tryptamine concentration vs plate DMSO controls (fold change (ratio)); higher = more amine produced, active = hit call of the paper (significant change in both replicates, either direction)
# Procedure, shortened: as §2
# [7] = system: Ruminococcus gnavus DSM 108212; assay: as above
# Procedure, shortened: as §2
# Escherichia coli IAI1 [8] = assay: fold change of Putrescine concentration vs plate DMSO controls (fold change (ratio)); higher = more amine produced, active = hit call of the paper (significant change in both replicates, either direction)
# Procedure, shortened: as §2
# [9] = system: Klebsiella aerogenes DSM 30053; assay: as above
# Procedure, shortened: as §2
# Escherichia coli IAI1 [10] = assay: fold change of Cadaverine concentration vs plate DMSO controls (fold change (ratio)); higher = more amine produced, active = hit call of the paper (significant change in both replicates, either direction)
# Procedure, shortened: as §2
# [11] = system: Klebsiella aerogenes DSM 30053; assay: as above
# Procedure, shortened: as §2
# [12] = system: Ruminococcus gnavus DSM 108212; assay: fold change of 2-Phenylethylamine concentration vs plate DMSO controls (fold change (ratio)); higher = more amine produced, active = hit call of the paper (significant change in both replicates, either direction)
# Procedure, shortened: as §2
SMILES,growth [1],growth (Escherichia coli IAI1 [2]),growth [3],growth [4],fold change of Histamine concentration [5],fold change of Tryptamine concentration [6],fold change of Tryptamine concentration [7],fold change of Putrescine concentration (Escherichia coli IAI1 [8]),fold change of Putrescine concentration [9],fold change of Cadaverine concentration (Escherichia coli IAI1 [10]),fold change of Cadaverine concentration [11],fold change of 2-Phenylethylamine concentration [12]
CC1CS(=O)(=O)CCN1/N=C/c1ccc([N+](=O)[O-])o1 (stereo not drawn) [Nifurtimox] (20 µM),1.13,1.03,0.924,1.04,0.593 (active),0.895 (inactive),0.971 (inactive),0.949 (inactive),0.949 (inactive),0.974 (inactive),0.998 (inactive),1.03 (inactive)
Nc1cc(-c2ccncc2)c[nH]c1=O [Amrinone] (20 µM),1.17,0.984,1.02,1.19,0.956 (inactive),1.05 (inactive),1 (inactive),1.02 (inactive),0.998 (inactive),0.982 (inactive),1.02 (inactive),0.97 (inactive)
CCCCCN(CCCCC)C(=O)C(CCC(=O)O)NC(=O)c1ccc(Cl)c(Cl)c1 (stereo not drawn) [Lorglumide sodium salt] (20 µM),0.981,1.02,1.02,1.01,0.987 (inactive),0.763 (active),0.94 (inactive),1.07 (inactive),1.01 (inactive),1.03 (inactive),1.01 (inactive),0.919 (inactive)
CC12CC3CC(C)(C1)CC(N)(C3)C2 [Memantine hydrochloride] (20 µM),1.01,0.987,1,0.997,0.989 (inactive),1.03 (inactive),1.09 (inactive),0.984 (inactive),0.984 (inactive),0.995 (inactive),0.992 (inactive),1.13 (inactive)
O=S(=O)(c1cccc2cnccc12)N1CCCNCC1 [Fasudil Hydrochloride] (20 µM),1.22,0.981,0.977,0.969,1.05 (inactive),0.964 (inactive),1.01 (inactive),1.01 (inactive),1.03 (inactive),1.03 (inactive),1.01 (inactive),0.942 (inactive)
CC(=O)N[C@@H](CCC(N)=O)C(=O)O [Acetyl-L-glutamine] (20 µM),1.04,0.982,0.977,1.12,1.03 (inactive),0.997 (inactive),1.02 (inactive),0.98 (inactive),1 (inactive),0.977 (inactive),0.99 (inactive),1.05 (inactive)
CC(C(=O)O)c1ccc(CC2CCCC2=O)cc1 (stereo not drawn) [Loxoprofen] (20 µM),1.24,1.03,1.06,1.13,0.95 (inactive),1.05 (inactive),1 (inactive),1.02 (inactive),1.02 (inactive),0.981 (inactive),1.01 (inactive),0.997 (inactive)
COc1ccc(CCC(=O)c2c(O)cc(O[C@@H]3O[C@H](CO)[C@@H](O)[C@H](O)[C@H]3O[C@@H]3O[C@@H](C)[C@H](O)[C@@H](O)[C@H]3O)cc2O)cc1O [Neohesperidin Dihydrochalcone (Nhdc)] (50 µM),1.25,0.987,1.01,1.05,1.02 (inactive),1.01 (inactive),0.995 (inactive),1.01 (inactive),1.02 (inactive),0.96 (inactive),0.99 (inactive),0.961 (inactive)
NS(=O)(=O)c1cc2c(cc1Cl)N=C(CSCc1ccccc1)NS2(=O)=O [Benzthiazide] (20 µM),1.1,0.998,1.02,1.08,0.978 (inactive),0.983 (inactive),0.961 (inactive),0.975 (inactive),0.993 (inactive),1.02 (inactive),0.993 (inactive),0.939 (inactive)
Nc1ncnc2c1ncn2C1OC(COP(=O)(O)O)C(O)C1O (stereo not drawn) [Adenosine 5'-monophosphate monohydrate] (20 µM),1.05,1.01,0.973,0.96,1.07 (inactive),1.01 (inactive),1.02 (inactive),1.04 (inactive),1.02 (inactive),0.991 (inactive),0.987 (inactive),1.01 (inactive)
O=c1[nH]c(=O)n([C@H]2C[C@H](O)[C@@H](CO)O2)cc1C(F)(F)F [Trifluridine] (20 µM),1.14,1.04,0.99,0.913,1.09 (inactive),1.02 (inactive),1.07 (inactive),0.948 (inactive),0.972 (inactive),1.04 (inactive),0.975 (inactive),1.11 (inactive)
NC[C@@H]1O[C@H](O[C@H]2[C@@H](O)[C@H](O[C@@H]3[C@@H](O)[C@H](N)C[C@H](N)[C@H]3O[C@H]3O[C@H](CO)[C@@H](O)[C@H](O)[C@H]3N)O[C@@H]2CO)[C@H](N)[C@@H](O)[C@@H]1O [Paromomycin sulfate] (20 µM),1.06,0.996,0.975,0.984,0.994 (inactive),1.03 (inactive),0.999 (inactive),1.01 (inactive),1 (inactive),0.972 (inactive),0.981 (inactive),0.987 (inactive)
COc1ccc(C(=O)NCc2cccnc2)cc1C(=O)NCc1cccnc1 [Picotamide monohydrate] (20 µM),0.983,0.972,0.998,0.842,1.07 (inactive),1.06 (inactive),0.926 (inactive),0.989 (inactive),1.05 (inactive),0.962 (inactive),1.02 (inactive),0.866 (inactive)
C/C(=C(\CCOP(=O)(O)O)SC(=O)c1ccccc1)N(C=O)Cc1cnc(C)nc1N [Benfotiamine] (20 µM),0.989,0.98,1.03,1.05,0.984 (inactive),1.01 (inactive),0.96 (inactive),0.942 (inactive),1 (inactive),1.04 (inactive),1 (inactive),0.959 (inactive)
C(=C\c1ccccc1)/CN1CCN(C(c2ccccc2)c2ccccc2)CC1 [Cinnarizine] (20 µM),1.09,0.964,0.991,0.67,0.941 (inactive),0.969 (inactive),0.824 (inactive),0.993 (inactive),0.998 (inactive),0.991 (inactive),1 (inactive),0.878 (inactive)
CC(=O)OCC(=O)[C@@]12OC3(CCCC3)O[C@@H]1C[C@H]1[C@@H]3CCC4=CC(=O)C=C[C@]4(C)[C@@]3(F)[C@@H](O)C[C@@]12C [Amcinonide] (20 µM),1.12,1.02,1.02,1.19,1.04 (inactive),0.964 (inactive),1.05 (inactive),1.02 (inactive),0.999 (inactive),1.04 (inactive),0.997 (inactive),1.07 (inactive)
CCN1C(=O)NC(c2ccccc2)C1=O (stereo not drawn) [Ethotoin] (20 µM),0.983,0.999,0.982,1.14,1.06 (inactive),0.942 (inactive),0.879 (inactive),0.991 (inactive),0.991 (inactive),0.999 (inactive),0.981 (inactive),0.855 (inactive)
CN1CC2c3ccccc3Oc3ccc(Cl)cc3C2C1 (stereo not drawn) [Asenapine maleate] (20 µM),1.1,0.969,1.04,0.834,0.986 (inactive),1.05 (inactive),0.905 (inactive),1 (inactive),1.02 (inactive),0.973 (inactive),0.998 (inactive),0.917 (inactive)
OCCN1CCN(CCCN2c3ccccc3Sc3ccc(C(F)(F)F)cc32)CC1 [Fluphenazine dihydrochloride] (20 µM),1.03,1.13,1.05,0.85,0.925 (inactive),1.22 (inactive),0.878 (inactive),1.09 (inactive),0.982 (inactive),1.11 (inactive),1.03 (inactive),0.869 (inactive)
Cc1ncc([N+](=O)[O-])n1CC(C)O (stereo not drawn) [Secnidazole] (20 µM),0,1.07,1.02,0.0442,0.824 (inactive),0.0346 (active),0.041 (active),0.978 (inactive),1.03 (inactive),0.987 (inactive),1.02 (inactive),0.0431 (active)
N=C(N)NC(=O)Cc1c(Cl)cccc1Cl [Guanfacine hydrochloride] (20 µM),0.939,0.961,1.03,0.811,0.903 (inactive),0.953 (inactive),1.01 (inactive),1.02 (inactive),0.99 (inactive),1.01 (inactive),1.01 (inactive),1.02 (inactive)
N#CC(c1ccc(Cl)cc1)c1c(Cl)cc(-n2ncc(=O)[nH]c2=O)cc1Cl (stereo not drawn) [Diclazuril] (20 µM),0.806,0.993,1.08,0.961,0.913 (inactive),0.791 (inactive),0.778 (active),0.911 (inactive),0.967 (inactive),0.99 (inactive),1.03 (inactive),0.81 (inactive)
C/C(O)=C(\C#N)C(=O)Nc1ccc(C(F)(F)F)cc1 [Teriflunomide] (20 µM),0.938,1.02,1.01,0.966,1.01 (inactive),0.946 (inactive),1 (inactive),1.07 (inactive),1.02 (inactive),1.09 (inactive),0.998 (inactive),1.04 (inactive)
CCOC(=O)/C=C(C)/C=C/C=C(C)/C=C/c1c(C)cc(OC)c(C)c1C [Etretinate] (20 µM),1.04,0.971,0.965,0.927,1.09 (inactive),1.02 (inactive),1.03 (inactive),0.998 (inactive),1.02 (inactive),1 (inactive),0.983 (inactive),1.04 (inactive)
